The source of these data is the supplement of paper PMC6609913.

The test system of the assay is V-C8 + BRCA2 (BRCA2-proficient hamster cells). The experiment in a line: normalised cell viability (fraction of plate median); higher = more viable cells (less toxic). The following applies: 5 µM. In outline:
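Cell viability was measured with a resazurin assay, normalised to the plate median (modified robust per cent of sample) and averaged over triplicate wells. Hamster V-C8 cells lacking BRCA2 and V-C8 cells with BRCA2 restored were seeded in 96-well plates. After 24 h, library drugs from 10 mM DMSO stocks were added at a final 5 μM in 100 μl medium and left for 3 days (screen 1) or 6 days (screen 2), with solvent-only wells alongside.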

Structures can show the parent of a compound that is named as a salt. ± gives the standard deviation of the averaged measurements. In all, about 1,300 compounds were measured (“normalised cell viability”: median about 1, lowest 2% from about 0.15 on). The sample as a whole holds a higher share of the lowest values than the screen did.

In the case of `CN1C(C(=O)Nc2ccccn2)=C(O)c2ccccc2S1(=O)=O` [Piroxicam], the normalised cell viability is, setting by setting: (treatment time: 3 days) 1.02 ± 0.032; (treatment time: 6 days) 1.05 ± 0.015.
For `CC(C)n1c(/C=C/C(O)CC(O)CC(=O)O)c(-c2ccc(F)cc2)c2ccccc21` (centres undefined) [Fluvastatin sodium salt], in that order: 0.134 ± 0.0077 and 0.155 ± 0.013.
The matching figures for `C[n+]1ccccc1/C=N/O` [Pralidoxime chloride]: 0.99 ± 0.036 and 0.9475 ± 0.0081.
The matching figures for `COC(=O)C1=C(C)NC(C)=C(C(=O)OC2CCCN(Cc3ccccc3)C2)C1c1cccc([N+](=O)[O-])c1` (centres undefined) [Benidipine hydrochloride]: 0.988 ± 0.065 and 0.97 ± 0.04.
For `CC[N+](C)(C)Cc1ccccc1Br` [Bretylium tosylate], the normalised cell viability by setting is: (treatment time: 3 days) 0.9932 ± 0.0068; (treatment time: 6 days) 0.977 ± 0.013.
For `N=C(N)NCC1COC2(CCCCC2)O1` (centres undefined) [Guanadrel sulfate], in that order: 1.06 ± 0.038 and 1.03 ± 0.041.
For `O=C1CC2(CCCC2)CC(=O)N1CCCCN1CCN(c2ncccn2)CC1` [Buspirone hydrochloride], the normalised cell viability was determined as 0.997 ± 0.038 (treatment time: 3 days) and 1.083 ± 0.0083 (treatment time: 6 days).
For `CC(C)/N=c1\cc2n(-c3ccc(Cl)cc3)c3ccccc3nc-2cc1Nc1ccc(Cl)cc1` [Clofazimine], in that order: 0.274 ± 0.021 and 0.346 ± 0.037.
For `O=C1C(O)=C([C@H]2CC[C@H](c3ccc(Cl)cc3)CC2)C(=O)c2ccccc21` [Atovaquone], in that order: 0.958 ± 0.012 and 0.922 ± 0.04.
The matching figures for `O=S(=O)(O)CCS` [Mesna]: 1.06 ± 0.07 and 1.02 ± 0.024.
Consider `COC(=O)Nc1nc2cc(C(=O)c3cccs3)ccc2[nH]1` [Nocodazole], for which the normalised cell viability reads like this: (treatment time: 3 days) 0.143 ± 0.0097; (treatment time: 6 days) 0.132 ± 0.01.
Regarding `CC(=O)c1ccc(S(=O)(=O)NC(=O)NC2CCCCC2)cc1` [Acetohexamide], the normalised cell viability (treatment time: 3 days) was determined as 1.22 ± 0.019 and the normalised cell viability (treatment time: 6 days) came to 1.025 ± 0.0097.
For `COC(=O)Nc1nc2cc(Sc3ccccc3)ccc2[nH]1` [Fenbendazole], in that order: 0.183 ± 0.0078 and 0.179 ± 0.017.
The matching figures for `COc1cccc2c1C(=O)c1c(O)c3c(c(O)c1C2=O)C[C@@](O)(C(C)=O)C[C@@H]3O[C@H]1C[C@H](N)[C@H](O)[C@H](C)O1` [Daunorubicin hydrochloride]: 0.136 ± 0.0082 and 0.128 ± 0.015.
The matching figures for `COc1cccc2c1C(=O)c1c(O)c3c(c(O)c1C2=O)C[C@@](O)(C(=O)CO)C[C@@H]3O[C@H]1C[C@H](N)[C@@H](O)[C@H](C)O1` [Epirubicin hydrochloride]: 0.136 ± 0.0036 and 0.153 ± 0.024.
With `CC(C)(C)NC(=O)[C@@H]1C[C@@H]2CCCC[C@@H]2CN1C[C@@H](O)[C@H](Cc1ccccc1)NC(=O)[C@H](CC(N)=O)NC(=O)c1ccc2ccccc2n1` [Saquinavir mesylate], the normalised cell viability reads like this: (treatment time: 3 days) 0.842 ± 0.061; (treatment time: 6 days) 0.952 ± 0.073.
The matching figures for `COc1ccc(NS(=O)(=O)c2ccc(N)cc2)nn1` [Sulfamethoxypyridazine]: 0.879 ± 0.062 and 0.892 ± 0.069.
For `Clc1cc(Cl)c(OCC#CI)cc1Cl` [Haloprogin], the normalised cell viability reads like this: (treatment time: 3 days) 0.278 ± 0.01; (treatment time: 6 days) 0.247 ± 0.048.
For `COc1ccc(C2CNC(=O)C2)cc1OC1CCCC1` (centres undefined) [Rolipram], in that order: 0.985 ± 0.037 and 1.15 ± 0.22.
The matching figures for `CC1CNc2c(cccc2S(=O)(=O)N[C@@H](CCCNC(=N)N)C(=O)N2CC[C@@H](C)C[C@@H]2C(=O)O)C1` (some centres undefined) [Argatroban]: 1.203 ± 0.0019 and 1.12 ± 0.14.
For `OC(CCCN1CCCCC1)(c1ccccc1)c1ccccc1` [Diphenidol hydrochloride], in that order: 1.08 ± 0.066 and 1.05 ± 0.025.
With `O=C(Oc1cccc2cccnc12)c1ccccc1` [Benzoxiquine], the normalised cell viability (treatment time: 3 days) worked out at 0.791 ± 0.052 and the normalised cell viability (treatment time: 6 days) amounted to 0.738 ± 0.056.
For `CCC(=O)OCC(=O)[C@@]1(OC(=O)CC)[C@@H](C)C[C@H]2[C@@H]3CCC4=CC(=O)C=C[C@]4(C)[C@@]3(Cl)[C@@H](O)C[C@@]21C` [Beclomethasone dipropionate], in that order: 1 ± 0.081 and 0.987 ± 0.048.
For `C=CCOC(Cn1ccnc1)c1ccc(Cl)cc1Cl` (centres undefined) [Enilconazole], in that order: 0.985 ± 0.021 and 1.04 ± 0.013.
For `CCCC(=O)Nc1ccc(OCC(O)CNC(C)C)c(C(C)=O)c1` (centres undefined) [Acebutolol hydrochloride], in that order: 0.99 ± 0.034 and 1.04 ± 0.012.
As to `COc1cccc2c1C(=O)c1c(O)c3c(c(O)c1C2=O)C[C@@](O)(C(=O)CO)C[C@@H]3O[C@H]1C[C@H](N)[C@H](O)[C@H](C)O1` [Doxorubicin hydrochloride], the normalised cell viability by setting is: (treatment time: 3 days) 0.12 ± 0.0088; (treatment time: 6 days) 0.122 ± 0.0099.
As to `CN(C)CCOc1ccc(/C(=C(/CCCl)c2ccccc2)c2ccccc2)cc1` [Toremifene], the normalised cell viability runs as follows: (treatment time: 3 days) 0.822 ± 0.058; (treatment time: 6 days) 0.891 ± 0.027.
